Laboratory results as given in PubChem BioAssay (EPA / NIEHS).
Results filed as inconclusive are left out. Active and inactive are the calls of the source. The calls were made as follows, unless noted: active = hit-call score of the fitted dose curve at least 0.9, where 1 is the maximum; inactive = score below 0.9.

Tests used:
[1] = APR_HepG2_CellCycleArrest_1hr: Apredica 1-hour HepG2 Assay for Cell Cycle Arrest (AID 2282666); conditions: high-content imaging, actives raise or lower the signal
Outline: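 HepG2 cells exposed for 1 h to 0.39–200 uM compound (0.5% DMSO). Fixed, Hoechst-stained nuclei imaged by ArrayScan; DNA content quantified by Cell Cycle analysis; bidirectional fit against DMSO.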

[2] = ACEA_ER_80hr: ACEA Biosciences xCELLigence Real-Time Cell Analysis on Estrogen Receptor Agonism for Proliferation (AID 2282667; active = hit-call score of the fitted dose curve at least 0.9, where 1 is the maximum); conditions: T47D proliferation, impedance (xCELLigence), 80 h
Outline: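 Real-time impedance growth kinetics of human T-47D breast cells read 80 h after dosing, gain-of-signal fitted relative to DMSO. Compounds: 1:4 serial series, top final concentration 100 uM, n = 2.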

[3] = APR_HepG2_MicrotubuleCSK_1hr: Apredica 1-hour HepG2 Assay for Microtubule CSK Stabilty (AID 2282669); conditions: HepG2 microtubule cytoskeleton imaging, actives raise or lower the signal
Outline: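 HepG2 cells exposed 1 h to 0.39–200 uM compound (0.5% DMSO, duplicates), then formaldehyde-fixed, permeabilized and immunostained for alpha-tubulin with Hoechst nuclei. Imaged by ArrayScan high-content analysis; bidirectional fit versus DMSO.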

[4] = APR_HepG2_NuclearSize_1hr: Apredica 1-hour HepG2 Assay for Nuclear Size (AID 2282670); conditions: high-content imaging, actives raise or lower the signal
Outline: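 HepG2 cells dosed 1 hr with 0.39–200 uM compound (0.5% DMSO), formaldehyde-fixed, Hoechst 33342-stained and imaged at 20x; nuclear diameter from nuclear stain, fitted bidirectionally against DMSO.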

[5] = APR_HepG2_p53Act_1hr: Apredica 1-hour HepG2 Assay for p53 Activation (AID 2282671); conditions: high-content imaging, actives raise or lower the signal
Outline: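 HepG2 cells treated 1 h with compound at 0.39–200 uM (10 concentrations, duplicate) in 0.5% DMSO. Formaldehyde-fixed, permeabilised cells immunostained for p53 with Hoechst 33342; high-content imaging, bidirectional fit versus DMSO.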

[6] = APR_HepG2_MitoticArrest_1hr: Apredica 1-hour HepG2 Assay for Mitotic Arrest (AID 2282672); conditions: high-content imaging, actives raise or lower the signal
Outline: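 HepG2 cells exposed 1 hr to compounds at 0.39–200 uM (0.5% v/v DMSO final), then fixed in 3.7% formaldehyde and immunostained for phospho-histone H3 with Hoechst 33342. Mitotic arrest scored by automated fluorescence imaging, fitted bidirectionally versus DMSO.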

[7] = APR_HepG2_MitoMembPot_1hr: Apredica 1-hour HepG2 Assay for Mitochondrial Membrane Potential (AID 2282675); conditions: imaging, actives raise or lower the signal
Outline: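 HepG2 cells dosed 1 hour with 0.39–200 uM compound in duplicate, 0.5% DMSO final. MitoTracker Red CMXRos (250 nM, 30 min) loaded before formaldehyde fixation; fluorescence quantified by high-content imaging, bidirectional fitting versus DMSO.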

[8] = APR_HepG2_CellCycleArrest_24hr: Apredica 24-hour HepG2 Assay for Cell Cycle Arrest (AID 2282905); conditions: imaging, actives raise or lower the signal;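 also: cell cycle arrest scored as ratio of 2N to 4N nuclear DNA content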
Outline: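 Cell cycle arrest is scored from nuclear DNA content measured by high-content imaging of Hoechst 33342-stained HepG2 cells following 24-hour treatment at ten concentrations up to 200 uM, with DMSO as baseline.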

[9] = APR_HepG2_StressKinase_1hr: Apredica 1-hour HepG2 Assay for Stress Kinase (AID 2282906); conditions: HepG2 stress kinase (phospho-c-Jun) imaging, actives raise or lower the signal
Outline: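 HepG2 cells dosed 0.39-200 uM (0.5% DMSO) for 1 h, then formaldehyde-fixed. Stress kinase read by phospho-c-Jun immunofluorescence using high-content imaging; bidirectional fit vs DMSO.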

[10] = APR_HepG2_NuclearSize_24hr: Apredica 24-hour HepG2 Assay for Nuclear Size (AID 2282907); conditions: high-content imaging, actives raise or lower the signal
Outline: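 Compounds in DMSO (final 0.5%) were added to human HepG2 hepatoma cells at ten concentrations up to 200 uM for 24 hr. Fixed nuclei were stained with Hoechst 33342, and nuclear diameter was quantified from automated images.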

[11] = APR_HepG2_CellLoss_24hr: Apredica 24-hour HepG2 Assay for Cell Loss (AID 2282908); conditions: high-content imaging;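 as to AC50: fit in both directions so a hit may be cell loss or gain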
Outline: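 Cell number is quantified by fluorescence imaging of Hoechst 33342-stained nuclei following dosing at 0.39–200 uM in 0.5% DMSO. Curves are fitted in both directions from the DMSO baseline.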

[12] = APR_HepG2_MicrotubuleCSK_24hr: Apredica 24-hour HepG2 Assay for Microtubule CSK Stabilty (AID 2282909); conditions: HepG2 microtubule cytoskeleton imaging, actives raise or lower the signal
Outline: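 Steps: dose HepG2 for 24 h (0.39–200 uM, 0.5% DMSO); fix 30 min in 3.7% formaldehyde at room temperature; permeabilize; stain alpha-tubulin 60 min; image microtubule cytoskeleton at 20x. Signal change fitted in both directions relative to DMSO.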

[13] = APR_HepG2_MitoticArrest_24hr: Apredica 24-hour HepG2 Assay for Mitotic Arrest (AID 2282910); conditions: high-content imaging, actives raise or lower the signal
Outline: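 HepG2 human liver cells were exposed to compounds at 0.39–200 uM (10 concentrations, duplicate) in 0.5% v/v DMSO for 24 hr, then fixed and immunostained for phospho-histone H3 with Hoechst 33342. Mitotic arrest came from HCS fluorescent imaging, fitted bidirectionally against DMSO.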

[14] = APR_HepG2_MitoMembPot_24hr: Apredica 24-hour HepG2 Assay for Mitochondrial Membrane Potential (AID 2282911); conditions: imaging, actives raise or lower the signal
Outline: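 Mitochondrial membrane potential imaged via MitoTracker Red CMXRos (250 nM, 30 min pre-fixation) in fixed HepG2 cells with Hoechst nuclear identification. Ten concentrations 0.39–200 uM, 24 h treatment, 0.5% DMSO; CCCP as positive control.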

[15] = APR_HepG2_MitoMass_24hr: Apredica 24-hour HepG2 Assay for Mitochondrial Mass (AID 2282912); conditions: high-content imaging, actives raise or lower the signal
Outline: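 The liver line HepG2 was dosed in duplicate across a 0.39–200 uM series, with final DMSO held at 0.5% v/v, and harvested at 24 hr. High-content imaging measured mitochondrial dye staining.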

[16] = APR_HepG2_p53Act_24hr: Apredica 24-hour HepG2 Assay for p53 Activation (AID 2282913); conditions: high-content imaging, actives raise or lower the signal;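 also: p53 protein immunofluorescence averaged per cell in HepG2 with Hoechst nuclei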
Outline: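 Fluorescence imaging of formaldehyde-fixed HepG2 cells labelled for p53 and with Hoechst, 24 h after dosing (0.39–200 uM, duplicate wells, 0.5% v/v DMSO). Signal fitted in both directions relative to DMSO.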

[17] = APR_HepG2_CellCycleArrest_72hr: Apredica 72-hour HepG2 Assay for Cell Cycle Arrest (AID 2282914); conditions: high-content imaging, actives raise or lower the signal
Outline: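 Read-out: nuclear DNA content from Hoechst 33342 high-content imaging (20x, six fields/well) after 3.7% formaldehyde fixation, fitted bidirectionally against DMSO. Treatment was 72 h in HepG2, ten concentrations 0.39–200 uM, duplicate, 0.5% DMSO.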

[18] = APR_HepG2_P-H2AX_1hr: Apredica 1-hour HepG2 Assay for H2AX Phosphorylation (AID 2282673); conditions: high-content imaging, actives raise or lower the signal
Outline: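 HepG2 dosed 1 hr at 0.39-200 uM (0.5% DMSO final), duplicate. Fixed in 3.7% formaldehyde, Triton permeabilized, immunostained for phospho-histone H2A.x (1:200) with Hoechst 33342; ArrayScan 20x imaging, bidirectional fit vs DMSO.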

[19] = APR_HepG2_MitoMass_1hr: Apredica 1-hour HepG2 Assay for Mitochondrial Mass (AID 2282674); conditions: high-content imaging, actives raise or lower the signal
Outline: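 HepG2 cells dosed 1 hr with 0.39-200 uM compound (0.5% DMSO), duplicate wells. Mitochondria stained with 250 nM MitoTracker Red CMXRos for 30 min before formaldehyde fixation, imaged at 20x by ArrayScan; bidirectional fit versus DMSO.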

[20] = APR_HepG2_CellLoss_1hr: Apredica 1-hour HepG2 Assay for Cell Loss (AID 2282668); conditions: high-content imaging;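 also: curves fitted both ways against DMSO so gain or loss of cells counts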
Outline: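 HepG2 cells were treated for 1 h with compound at 0.39–200 uM, in duplicate, in 0.5% DMSO. After formaldehyde fixation, Hoechst 33342-stained nuclei were imaged on an ArrayScan to count cells. Data were fitted bidirectionally versus DMSO.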

Measured: AC50

COC(=O)NS(=O)(=O)c1ccc(N)cc1
not listed: [18] | [19] | [20]
inactive: all other assays above

Cc1ccc(N=CN(C)C=Nc2ccc(C)cc2C)c(C)c1
active: [7] 108 µM | [9] 75.4 µM | [11] 117 µM | [14] 44.7 µM
not listed: [4] | [20]
inactive: all other assays above

CCN(CC)C(=O)C(C)Oc1cccc2ccccc12 (stereo unspecified)
active: [17] 106 µM
not listed: [6] | [9] | [14] | [18] | [19]
inactive: all other assays above

Cc1c(COC(=O)[C@@H]2[C@H](/C=C(\Cl)C(F)(F)F)C2(C)C)cccc1-c1ccccc1
not listed: [4] | [6] | [9] | [18] | [20]
inactive: all other assays above

CS(=O)(=O)c1cc(C(F)(F)F)ccc1C(=O)c1cnoc1C1CC1
not listed: [1] | [6] | [14] | [19] | [20]
inactive: all other assays above

COP(=S)(OC)SCn1nnc2ccccc2c1=O
active: [17] 100 µM
not listed: [1] | [4] | [6] | [9] | [18] | [19] | [20]
inactive: all other assays above

C=C(C)CN(CC)c1c([N+](=O)[O-])cc(C(F)(F)F)cc1[N+](=O)[O-]
not listed: [1] | [4] | [6] | [9]
inactive: all other assays above

COCc1cnc(C2=NC(C)(C(C)C)C(=O)N2)c(C(=O)O)c1 (stereo unspecified)
inactive: [2] | [3] | [7] | [8] | [10] | [11] | [12] | [13] | [15] | [17]

CCCC(=NOCC)C1=C(O)CC(CC(C)SCC)CC1=O (stereo unspecified)
not listed: [1] | [4] | [6] | [14] | [19] | [20]
inactive: all other assays above

CC(C)Oc1cccc(NC(=O)c2ccccc2C(F)(F)F)c1
not listed: [1] | [4] | [6] | [14] | [18] | [19] | [20]
inactive: all other assays above

COC(=O)N(C(=O)N1CO[C@@]2(C(=O)OC)Cc3cc(Cl)ccc3C2=N1)c1ccc(OC(F)(F)F)cc1
not listed: [1] | [4] | [9] | [19]
inactive: all other assays above

COCC(=O)N(c1c(C)cccc1C)C(C)C(=O)OC (stereo unspecified)
not listed: [1] | [4] | [9] | [20]
inactive: all other assays above

COCC(C)N(C(=O)CCl)c1c(C)csc1C (stereo unspecified)
active: [8] 109 µM | [11] 115 µM | [16] 92.6 µM
not listed: [1] | [4] | [9] | [14] | [18] | [19]
inactive: all other assays above

Nc1c(Cl)c(Cl)nc(C(=O)O)c1Cl
not listed: [1] | [4] | [9] | [14] | [18] | [20]
inactive: all other assays above

N#Cc1c(Cl)cccc1Cl
not listed: [1] | [4] | [6] | [14] | [19] | [20]
inactive: all other assays above

CC(C)N1C(=O)N(c2ccccc2)CSC1=NC(C)(C)C
active: [7] 114 µM | [8] 97.8 µM | [11] 115 µM | [12] 76.6 µM | [13] 114 µM
not listed: [1] | [6] | [14] | [18] | [19]
inactive: all other assays above

COP(=S)(OC)Oc1ccc([N+](=O)[O-])c(C)c1
not listed: [1] | [6] | [9] | [18]
inactive: all other assays above
